# Assay results from PubChem BioAssay.
# The source made the active and inactive calls. Unless noted, no rule for the calls is given here.
# Tests used:
# [1] = test system: Wnt5a (protein binding on small-molecule microarray); assay: small molecules binding Wnt5a protein – biophysical, small-molecule microarray, 635/667 nm fluorescence, primary screen (AID 1142); settings: 635 nm fluorescence, higher = more signal;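 also: fluorescence read at 667 nm with signal to noise per printed feature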
# [2] = ATP-based viability of Huh7 replicon cells – cell-based, CellTiter-Glo luminescence, basal, 48 h, cytotoxicity control for HCV replication inhibitor project, primary screen (AID 1143); settings: higher = more signal, called active from +8 up or from −8 down;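 also: Huh7 hepatoma cells carrying a hepatitis C replication reporter with no stimulus; test concentration not given here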
# [3] = Pseudomonas biofilm growth suppression – PAO1 strain, BacTiter-Glo luminescence, LB-PBS, primary screen (AID 1144); settings: P. aeruginosa PAO1 biofilm, 12 h, higher = more signal
# [4] = basal CRE-LacZ reporter activity in PC12 – cell-based, unstimulated, primary screen (AID 1145); settings: no forskolin, luminescence, 4.5 h, higher = more signal, called active from +8 up or from −8 down
# [5] = forskolin-driven CRE-LacZ activity in PC12 – cell-based, CRE-LacZ reporter, forskolin-stimulated, primary screen (AID 1146); settings: luminescence, 4.5 h, higher = more signal, called active from +8 up or from −8 down;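 also: PC12 cells with 6xCRE LacZ reporter stimulated by forskolin 10 µM; beta-galactosidase reporter signal reflecting CREB driven transcription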
# [6] = target: Streptavidin (Streptomyces avidinii) (UniProt P22629); assay: compounds binding control protein streptavidin – biophysical, small-molecule microarray, 635/667 nm fluorescence, artefact control for SMM compound annotation, primary screen (AID 1147); settings: higher = more signal;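 also: signal reflects streptavidin binding to arrayed compounds as a control protein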
# Sequence of Streptavidin (Streptomyces avidinii) (P22629 whole entry, looked up): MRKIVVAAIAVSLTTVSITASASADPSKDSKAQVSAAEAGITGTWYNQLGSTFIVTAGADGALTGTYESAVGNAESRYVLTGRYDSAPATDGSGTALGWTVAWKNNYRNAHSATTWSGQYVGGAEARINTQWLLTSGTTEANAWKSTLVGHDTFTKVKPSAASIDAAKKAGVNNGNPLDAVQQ
# [7] = probe aInhba binding on compound microarray – biochemical, small-molecule microarray, 635/667 nm fluorescence, primary screen (AID 1148); settings: higher = more signal;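 also: score merges 667nm spot fluorescence with signal-to-noise for antibody binding to printed compounds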
# Torsin-1A (Homo sapiens) [8] = target: Torsin-1A (Homo sapiens) (UniProt O14656); assay: TOR1A wild-type binding on microarray – cell lysate, small-molecule microarray, lysate, 635/667 nm, primary screen (AID 1149); settings: COS7 hTOR1A-WT lysate, 635 nm fluorescence, higher = more signal
# Sequence of Torsin-1A (Homo sapiens) (O14656 whole entry, looked up): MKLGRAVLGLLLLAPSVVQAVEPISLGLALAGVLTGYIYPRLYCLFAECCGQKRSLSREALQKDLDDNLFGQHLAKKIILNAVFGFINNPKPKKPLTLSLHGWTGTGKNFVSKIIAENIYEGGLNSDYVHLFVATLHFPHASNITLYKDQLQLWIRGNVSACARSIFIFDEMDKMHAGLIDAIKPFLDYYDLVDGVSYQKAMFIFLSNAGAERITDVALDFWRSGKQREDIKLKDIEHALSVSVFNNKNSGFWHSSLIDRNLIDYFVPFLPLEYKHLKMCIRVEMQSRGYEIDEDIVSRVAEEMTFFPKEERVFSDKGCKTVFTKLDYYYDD
# Torsin-1A (Homo sapiens) [9] = target: Torsin-1A (Homo sapiens) (UniProt O14656); assay: torsin A mutant lysate binding on microarrays – cell lysate, small-molecule microarray, COS7 lysate, 635/667 nm fluorescence, primary screen (AID 1150); settings: COS7 hTOR1A mutant lysate, 635 nm fluorescence, higher = more signal;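 also: score pools 667 nm emission and signal to noise measuring lysate protein binding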
# [10] = test system: Sonic hedgehog protein (Shh); assay: Sonic hedgehog microarray binding compounds – biochemical, small-molecule microarray, 635/667 nm fluorescence, primary screen (AID 1151); settings: 635 nm fluorescence, higher = more signal;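 also: Shh protein binding to compounds spotted on small-molecule microarray slides; score combines spot fluorescence intensity with signal-to-noise across triplicate slides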
# [11] = optical density shifts of acrAB sulA E. coli – strain DRC41, OD650, 48 h, E. coli filamentation inducer project, primary screen (AID 1152); settings: higher = more signal, called active from +8 up or from −8 down;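 also: E. coli MC1000 strain DRC41 lacking acrAB efflux pump and sulA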
# [12] = probe aLefty1 binding on compound microarray – biochemical, small-molecule microarray, 635/667 nm fluorescence, primary screen (AID 1153); settings: higher = more signal;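 also: score merges spot fluorescence with signal-to-noise ratio from the scanned slide images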
# [13] = plasmodial surface anion channel blockers, osmotic lysis – cell-based, P. falciparum Indochina, OD700, 1 h, primary screen (AID 1154); settings: P. falciparum Indochina infected RBC osmotic lysis, higher = more signal, called active from +8 up or from −8 down
# [14] = plasmodial surface anion channel blockers, osmotic lysis – cell-based, P. falciparum Indochina, OD700, 2 h, primary screen (AID 1155);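 also: lysis reports solute entry through the parasite surface anion channel PSAC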; settings: P. falciparum Indochina infected erythrocytes, higher = more signal, called active from +8 up or from −8 down
# [15] = changes in parasitized red cell lysis, either direction – P. falciparum Indochina, OD700, 3 h, PSAC antagonist project, primary screen (AID 1156); settings: P. falciparum-infected erythrocytes, osmotic lysis, higher = more signal, called active from +8 up or from −8 down
# [16] = plasmodial surface anion channel blockers, osmotic lysis – cell-based, P. falciparum Indochina, OD700, 18 h, primary screen (AID 1157); settings: P. falciparum Indochina infected erythrocytes, osmotic lysis OD700, 18 h; higher = more signal, called active from +8 up or from −8 down
# [17] = S6 kinase pathway phospho-S6 level changes – cell-based, A549, cytoblot, luminescence, serum-stimulated, primary screen (AID 1158); settings: 5 h, higher = more signal;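 also: serum-stimulated A549 lung adenocarcinoma cells; signal is phosphorylated S6 detected by cytoblot immunostaining with HRP secondary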
# [18] = target: NADPH oxidase 2 (Homo sapiens) (UniProt P04839); assay: compounds shifting NOX2 Amplex Red fluorescence – cell-based, HEK293-NOX2, PMA-stimulated, NOX inhibitor project, primary screen (AID 1159); settings: 45 min, higher = more signal, called active from +8 up or from −8 down; also: test concentration not given here
# Sequence of NADPH oxidase 2 (Homo sapiens) (P04839 whole entry, looked up): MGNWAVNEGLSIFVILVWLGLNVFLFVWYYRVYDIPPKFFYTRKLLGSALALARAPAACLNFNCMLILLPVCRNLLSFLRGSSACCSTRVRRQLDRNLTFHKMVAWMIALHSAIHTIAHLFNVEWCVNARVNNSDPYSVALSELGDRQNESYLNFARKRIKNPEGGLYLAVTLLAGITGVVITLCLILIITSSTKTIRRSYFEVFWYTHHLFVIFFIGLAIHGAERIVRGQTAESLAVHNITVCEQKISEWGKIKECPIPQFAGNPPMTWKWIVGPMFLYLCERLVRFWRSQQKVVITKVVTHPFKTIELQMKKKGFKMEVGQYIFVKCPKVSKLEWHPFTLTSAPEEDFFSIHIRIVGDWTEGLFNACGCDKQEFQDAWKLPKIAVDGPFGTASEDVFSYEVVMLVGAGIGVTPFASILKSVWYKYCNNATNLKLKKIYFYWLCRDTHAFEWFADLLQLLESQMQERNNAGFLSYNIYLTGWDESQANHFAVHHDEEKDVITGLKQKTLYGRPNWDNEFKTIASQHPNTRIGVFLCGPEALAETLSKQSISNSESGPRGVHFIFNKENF
# [19] = target: NADPH oxidase 4 (Homo sapiens) (UniProt Q9NPH5); assay: compounds shifting NOX4 Amplex Red fluorescence – cell-based, HEK293-NOX4, tetracycline-induced, NOX inhibitor project, primary screen (AID 1160); settings: HEK293-NOX4, Amplex Red H2O2 fluorescence, 45 min; higher = more signal, called active from +8 up or from −8 down
# Sequence of NADPH oxidase 4 (Homo sapiens) (Q9NPH5 whole entry, looked up): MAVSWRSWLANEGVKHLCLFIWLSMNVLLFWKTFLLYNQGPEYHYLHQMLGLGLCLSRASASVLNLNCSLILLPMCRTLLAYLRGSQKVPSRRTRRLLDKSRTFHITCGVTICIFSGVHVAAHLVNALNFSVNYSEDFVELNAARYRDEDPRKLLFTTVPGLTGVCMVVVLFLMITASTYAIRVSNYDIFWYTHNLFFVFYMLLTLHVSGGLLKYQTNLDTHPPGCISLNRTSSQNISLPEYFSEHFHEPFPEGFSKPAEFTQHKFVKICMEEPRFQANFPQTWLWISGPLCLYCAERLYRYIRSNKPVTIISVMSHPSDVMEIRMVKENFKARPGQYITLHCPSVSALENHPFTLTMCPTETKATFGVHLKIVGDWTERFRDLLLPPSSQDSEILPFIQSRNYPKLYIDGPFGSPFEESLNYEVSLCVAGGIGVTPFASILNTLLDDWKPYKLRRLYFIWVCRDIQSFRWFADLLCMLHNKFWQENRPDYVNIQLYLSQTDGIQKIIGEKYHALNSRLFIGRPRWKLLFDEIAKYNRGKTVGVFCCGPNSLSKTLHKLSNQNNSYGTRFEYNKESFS
# [20] = target: NADPH oxidase 5 (Homo sapiens) (UniProt Q96PH1); assay: compounds shifting NOX5 Amplex Red fluorescence – cell-based, HEK293-NOX5, NOX inhibitor project, primary screen (AID 1161); settings: HEK293-NOX5, ionomycin, 45 min, higher = more signal
# Sequence of NADPH oxidase 5 (Homo sapiens) (Q96PH1 whole entry, looked up): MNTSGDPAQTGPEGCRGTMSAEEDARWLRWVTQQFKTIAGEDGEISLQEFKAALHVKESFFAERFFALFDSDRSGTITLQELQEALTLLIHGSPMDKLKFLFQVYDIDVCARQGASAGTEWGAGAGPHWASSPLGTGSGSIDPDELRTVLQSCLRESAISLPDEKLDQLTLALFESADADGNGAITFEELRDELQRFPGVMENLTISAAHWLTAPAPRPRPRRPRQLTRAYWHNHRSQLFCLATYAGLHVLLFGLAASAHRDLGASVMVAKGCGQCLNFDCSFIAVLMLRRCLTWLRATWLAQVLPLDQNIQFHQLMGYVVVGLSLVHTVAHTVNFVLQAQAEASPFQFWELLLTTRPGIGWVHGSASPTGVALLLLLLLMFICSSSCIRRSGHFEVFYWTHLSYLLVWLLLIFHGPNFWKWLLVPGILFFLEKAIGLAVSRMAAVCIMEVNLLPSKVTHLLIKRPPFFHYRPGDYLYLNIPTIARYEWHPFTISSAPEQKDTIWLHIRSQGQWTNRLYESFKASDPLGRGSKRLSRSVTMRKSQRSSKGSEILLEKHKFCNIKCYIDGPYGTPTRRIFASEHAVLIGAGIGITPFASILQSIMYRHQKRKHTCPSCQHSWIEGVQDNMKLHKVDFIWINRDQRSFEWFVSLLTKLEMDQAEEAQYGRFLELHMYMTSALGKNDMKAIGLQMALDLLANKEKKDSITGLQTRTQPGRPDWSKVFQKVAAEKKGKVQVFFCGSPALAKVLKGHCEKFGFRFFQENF
SMILES,composite z-score [1],z-score [2],z-score [3],z-score [4],z-score [5],composite z-score [6],composite z-score [7],composite z-score (Torsin-1A (Homo sapiens) [8]),composite z-score (Torsin-1A (Homo sapiens) [9]),composite z-score [10],z-score [11],composite z-score [12],z-score [13],z-score [14],z-score [15],z-score [16],z-score [17],z-score [18],z-score [19],z-score [20]
CC[C@@H]1C=C(C(=O)O)[C@H](c2ccc(OC)cc2)N1S(=O)(=O)c1ccc(C)cc1,0.0237,-1.09 (inactive),1.01 (inactive),0.0798 (inactive),0.0935 (inactive),0.114,-0.016,-0.579,0.316,-0.236,-1.46 (inactive),-0.0449,0.785 (inactive),0.453 (inactive),-0.51 (inactive),0.437 (inactive),-0.458,0.339 (inactive),-0.517 (inactive),-0.215
O=C(NCC(O)CO)C1N=C(c2ccc(OCCCO)cc2)N(c2ccccc2)O1 (stereo not given),0.41,-1.12 (inactive),2.56 (inactive),0.456 (inactive),-0.442 (inactive),-0.214,-0.0468,0.975,0.682,1.27,-0.0446 (inactive),-0.316,13.5 (active),1.49 (inactive),0.257 (inactive),0.594 (inactive),0.0265,-1.68 (inactive),-1.05 (inactive),-0.583
Cc1ccc(S[C@]2(C(=O)NCCCN(C)C)CC(=O)N(C3Cc4ccccc4C3)[C@@H]2c2ccc(CO)cc2I)cc1,-0.283,-1.5 (inactive),0.505 (inactive),0.155 (inactive),2.5 (inactive),0.372,-0.182,-1.5,-1.04,-0.348,-0.759 (inactive),-0.0882,4.32 (inactive),0.903 (inactive),0.925 (inactive),0.352 (inactive),-0.0249,0.914 (inactive),-1.12 (inactive),2.56
NC(=O)N1C(=O)C2C(C1=O)C1C=C(CCCO)C2C(C2CC2)N1Cc1sc2ccccc2c1Cl (stereo not given),0.588,-0.205 (inactive),0.0825 (inactive),0.261 (inactive),-0.654 (inactive),0.526,-0.0371,0.842,0.82,0.726,0.4 (inactive),0.105,13.4 (active),2.12 (inactive),0.394 (inactive),1.07 (inactive),0.125,2.74 (inactive),0.923 (inactive),-0.549
Cc1ccc(S[C@]2(C(=O)NCc3ccccc3)CC(=O)N(Cc3ccccc3C(F)(F)F)[C@@H]2c2ccc(CO)cc2)cc1,-0.666,-2.35 (inactive),-0.937 (inactive),-0.0888 (inactive),-0.0177 (inactive),-1.05,0.0391,-1.02,-0.687,-0.998,0.995 (inactive),-0.012,0.485 (inactive),-0.797 (inactive),-1.37 (inactive),-0.802 (inactive),1.24,-1.69 (inactive),0.0366 (inactive),-0.3
COc1cc(CO)cc(I)c1O[C@H]1C=C(C(=O)NCCO)C[C@@H]2O[C@H]12,0.815,-4.18 (inactive),-0.583 (inactive),3.65 (inactive),3.07 (inactive),0.717,-0.0589,1.58,0.125,1.59,-0.211 (inactive),0.369,11.1 (active),3.45 (inactive),2.06 (inactive),2 (inactive),0.179,1.46 (inactive),-0.691 (inactive),-6.01
CC(C)(C)N1CC=CC23O[C@@H]4/C=C\CCCOC(=O)C4[C@H]2C(=O)N(CCCCCO)[C@@H]3C1=O (stereo not given in full),-0.552,-0.0495 (inactive),1.27 (inactive),0.191 (inactive),-0.311 (inactive),-0.573,-0.258,-0.185,-1.33,-0.58,-0.81 (inactive),-0.191,0.373 (inactive),0.135 (inactive),-1.09 (inactive),0.0116 (inactive),-0.786,1.16 (inactive),0.0398 (inactive),1.21
CN(C)CCCC[C@@H]1NC(=O)[C@H]2C[C@@H](C(=O)O)[C@@H](c3ccc(O)cc3)N2C1=O,0.938,-2.41 (inactive),0.294 (inactive),0.419 (inactive),-0.457 (inactive),3.44,1.98,2.77,3.27,2.17,2.2 (inactive),2.57,3.21 (inactive),0.73 (inactive),-2.43 (inactive),-0.849 (inactive),0.651,0.485 (inactive),-1.06 (inactive),1.4
CCCCC(=C=CC[C@H](O)c1ccc(CO)o1)CCO,0.0119,0.0865 (inactive),0.0836 (inactive),0.96 (inactive),1.56 (inactive),-0.144,-0.128,1.39,0.587,1.69,-0.258 (inactive),-0.0445,2 (inactive),0.278 (inactive),0.517 (inactive),0.134 (inactive),-0.189,0.802 (inactive),-0.0669 (inactive),-0.395
CC(C)=C1C(=O)C(c2ccccc2)=C2CN3C(=O)N(CCc4ccccc4)C(=O)[C@]3(C)[C@H]21,-0.0006,-2.42 (inactive),0.64 (inactive),0.0177 (inactive),0.839 (inactive),0.509,-0.016,-0.656,-0.124,-0.223,-2.52 (inactive),0.298,28.2 (active),24.2 (active),1.63 (inactive),1.62 (inactive),-0.832,-1.16 (inactive),-1.55 (inactive),-0.718
C[N+](C)(C)CCCC[C@@H]1NC(=O)[C@@H]2C[C@H](C(=O)NCc3ccc(F)cc3)[C@H](c3ccc(O)cc3)N2C1=O,-0.176,-0.0669 (inactive),-1.22 (inactive),0.692 (inactive),0.663 (inactive),-0.369,-0.0963,0.965,0.729,1.64,-0.7 (inactive),-0.0186,0.936 (inactive),0.376 (inactive),-1.65 (inactive),0.104 (inactive),0.567,0.274 (inactive),0.22 (inactive),1.17
COCCCNC(=O)[C@@H]1c2ccccc2C(=O)N(Cc2ccc(OC(F)(F)F)cc2)[C@H]1c1ccc(CO)cc1,0.53,-0.429 (inactive),0.0789 (inactive),0.674 (inactive),0.0988 (inactive),-0.0096,-0.0221,0.0966,0.281,1.09,-0.771 (inactive),0.0271,1.93 (inactive),0.566 (inactive),0.913 (inactive),0.303 (inactive),0.0296,-0.385 (inactive),0.915 (inactive),1.91
CC1CC/C=C\[C@H]2OC34C=CCN(CCN5CCOCC5)C(=O)[C@H]3N(CCCO)C(=O)[C@@H]4C2C(=O)O1 (stereo not given in full),-0.239,0.0123 (inactive),1.13 (inactive),-0.887 (inactive),-0.0703 (inactive),-0.601,-0.154,-0.0243,0.0876,0.624,-0.576 (inactive),-0.0518,0.811 (inactive),0.354 (inactive),-0.513 (inactive),0.136 (inactive),1.38,0.638 (inactive),-1.71 (inactive),0.947
COCCOC(=O)N1C(=O)[C@@]2(c3ccccc31)[C@H](C(=O)N1CCN(c3ncccn3)CC1)[C@H]1C(=O)O[C@H](c3ccccc3)[C@H](c3ccccc3)N1[C@@H]2c1ccccc1OCCO,0.404,-4.29 (inactive),-1.51 (inactive),-2.11 (inactive),-0.885 (inactive),0.631,-0.0323,0.545,0.0291,1.53,2.86 (inactive),0.867,10 (active),1.18 (inactive),-0.427 (inactive),0.0951 (inactive),1.89,0.89 (inactive),1.09 (inactive),0.791
O=C(NCC(O)CO)[C@@]1(CCS(=O)(=O)c2ccccc2)N=C(c2ccc(OCCCO)cc2)O[C@H]1c1ccccc1 (stereo not given in full),0.274,-3.75 (inactive),-0.513 (inactive),0.675 (inactive),-1.04 (inactive),1.4,0.212,0.449,1.23,-1.04,-0.295 (inactive),0.419,25.6 (active),19.1 (active),2.38 (inactive),1.39 (inactive),1.07,-0.356 (inactive),1.47 (inactive),1.33
COc1ccc([Si](C)(C)[C@@H]2[C@@H](CC(=O)N3CCC[C@H]3CO)O[C@]3(C(=O)N(Cc4cccc(N5CCCCC5=O)c4)c4ccccc43)[C@H]2C)cc1,-0.104,-2.77 (inactive),-0.331 (inactive),0.105 (inactive),-0.95 (inactive),-0.164,-0.176,0.594,0.81,1.68,0.422 (inactive),0.0046,3.85 (inactive),1.23 (inactive),-1.02 (inactive),0.278 (inactive),0.067,2.88 (inactive),1.64 (inactive),4.73
C=CCC(OC(C)=O)[C@@H]1[C@@H](N(Cc2cccc3ccccc23)C(=O)Cc2ccc(OC)cc2)c2cc(OCCCO)ccc2N1C(=O)Cc1ccc2ccccc2c1 (stereo not given in full),-0.0841,-1.91 (inactive),0.255 (inactive),-0.854 (inactive),1.38 (inactive),0.175,-0.181,-0.254,-0.41,0.0227,-0.504 (inactive),0.285,2.18 (inactive),0.0026 (inactive),1.42 (inactive),-0.0843 (inactive),0.909,-2.23 (inactive),-0.887 (inactive),-1.91
